Measured values: PubChem BioAssay
Activity calls are given as the source filed them.

Key:
Albumin (Bos taurus) = Albumin (Bos taurus) (UniProt P02769); assay: bovine serum albumin binders on microarray, profiling panel, artefact control for SMM control protein annotation, biochemical, small-molecule microarray, Alexa647 label, 635/667 nm fluorescence (AID 1118); details: BSA-A647 binding, fluorescence 635 nm, higher = more signal;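 further: score merges 667 nm emission intensity and signal-to-noise per printed compound spot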
Chain of Albumin (Bos taurus) (P02769 whole entry, looked up): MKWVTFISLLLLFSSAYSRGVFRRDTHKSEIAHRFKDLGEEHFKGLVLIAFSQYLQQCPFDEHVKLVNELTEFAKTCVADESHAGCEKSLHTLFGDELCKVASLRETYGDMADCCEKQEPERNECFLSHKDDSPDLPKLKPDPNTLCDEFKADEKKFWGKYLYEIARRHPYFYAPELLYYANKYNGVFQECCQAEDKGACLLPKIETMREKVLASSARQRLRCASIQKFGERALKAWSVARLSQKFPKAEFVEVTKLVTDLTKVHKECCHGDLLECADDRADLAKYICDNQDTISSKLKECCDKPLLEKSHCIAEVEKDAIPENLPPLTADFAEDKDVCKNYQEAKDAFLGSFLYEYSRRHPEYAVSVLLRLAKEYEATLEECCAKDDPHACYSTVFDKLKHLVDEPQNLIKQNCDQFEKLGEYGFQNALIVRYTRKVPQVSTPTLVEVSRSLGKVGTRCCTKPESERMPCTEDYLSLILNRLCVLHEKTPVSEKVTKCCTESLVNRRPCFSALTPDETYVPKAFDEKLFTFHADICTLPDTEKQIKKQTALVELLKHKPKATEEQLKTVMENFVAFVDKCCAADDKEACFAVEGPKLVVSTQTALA

[1] = small-molecule microarray binders of probe aXIP, primary screen, biochemical, NeuroSMM set, 635/667 nm fluorescence (AID 1119); details: higher = more signal, called active from +8 up or from −8 down;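 further: probe is the protein aXip251-270 applied at 1 µg/mL to compound-printed slides; binding of probe to printed compounds measured as 667 nm fluorescence plus signal to noise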
[2] = small-molecule binders of probe aNOTCH3, primary screen, biochemical, small-molecule microarray, 635/667 nm fluorescence (AID 1120); details: higher = more signal;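 further: probe is a biotin-tagged antibody raised against NOTCH3 rather than NOTCH3 protein; score merges spot fluorescence near 667 nm with spot signal to noise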
[3] = small-molecule binders of probe aNOTCH2, primary screen, biochemical, small-molecule microarray, 635/667 nm fluorescence (AID 1121); details: higher = more signal;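 further: score merges feature fluorescence read at 667 nm with its signal to noise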
[4] = biological target: Carbonic anhydrase 2 (Homo sapiens) (UniProt P00918); assay: CAII small-molecule binders, profiling panel, biochemical, small-molecule microarray, Alexa647-labelled CAII (AID 1122); details: CAII-A647 binding fluorescence, higher = more signal
[5] = COS7 lysate on small-molecule microarray, probe aHis, 635 nm (AID 1123); details: COS7 cell lysate, fluorescence, higher = more signal;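 further: z-score combines 667nm fluorescence intensity with signal-to-noise per printed compound spot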
[6] = compound binding in COS7 lysate, probe aLAP1, primary screen, cell lysate, small-molecule microarray (AID 1124); details: probe aLAP1, fluorescence, higher = more signal;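 further: lysate comes from COS7 cells expressing LAP1 and is applied at 0.3 µg/mL; score merges spot fluorescence near 667 nm with signal-to-noise over triplicate slides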
Sam68 (KHDRBS1) = assay: Sam68 small-molecule binders, primary screen, biochemical, small-molecule microarray, 635 nm fluorescence (AID 1125); details: small-molecule microarray binding, higher = more signal;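 further: score merges 667 nm channel intensity with signal to noise over triplicate slides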
[7] = tested on: Chordin-like protein 2 (CHRDL2); assay: CHRDL2 small-molecule binders, primary screen, biochemical, small-molecule microarray, 635 nm fluorescence (AID 1126); details: small-molecule microarray binding, fluorescence 635 nm; higher = more signal;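 further: printed compound slides probed with Chrdl2 protein at 4 µg/mL for 1 h at 4 C; score merges 667 nm emission intensity with signal to noise over three replicate slides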
[8] = biological target: Concanavalin-A (Canavalia ensiformis) (UniProt P02866); assay: ConA small-molecule binders, primary screen, artefact control for SMM control protein annotation, biochemical, small-molecule microarray, Alexa647 label, 635 nm (AID 1127); details: ConA-A647 binding fluorescence, higher = more signal;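 further: z combines 667 nm emission intensity with signal-to-noise across three replicate slides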
Chain of Concanavalin-A (Canavalia ensiformis) (P02866 whole entry, looked up): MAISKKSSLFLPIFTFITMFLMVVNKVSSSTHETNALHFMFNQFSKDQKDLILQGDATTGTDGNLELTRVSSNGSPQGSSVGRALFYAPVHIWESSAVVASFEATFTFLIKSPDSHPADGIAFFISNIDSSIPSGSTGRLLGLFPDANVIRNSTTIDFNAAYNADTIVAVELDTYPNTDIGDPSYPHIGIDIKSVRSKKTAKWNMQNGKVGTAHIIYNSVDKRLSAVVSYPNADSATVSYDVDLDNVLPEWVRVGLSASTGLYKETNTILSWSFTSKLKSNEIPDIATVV

[9] = anti-His antibody binders, primary screen, artefact control for SMM control protein annotation, biochemical, small-molecule microarray, 635 nm fluorescence (AID 1128); details: anti-His Alexa647 antibody binding, higher = more signal;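 further: score merges feature fluorescence with signal-to-noise for each printed compound spot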
[10] = tested on: Human papillomavirus type 1a E7 protein (residues 1-88); assay: HPV1a E7 small-molecule binders, primary screen, biochemical, small-molecule microarray, residues 1-88, 635 nm (AID 1129); details: small-molecule microarray binding, fluorescence 635 nm; higher = more signal
[11] = biological target: Focal adhesion kinase 1 (Homo sapiens) (UniProt Q05397); assay: small-molecule microarray binders of FAK, primary screen, biochemical, 635/667 nm fluorescence, BSA, DTT (AID 1130); details: PTK2 binding, 635 nm fluorescence, higher = more signal;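 further: composite of spot emission at 667 nm and signal to noise over triplicate slides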
Chain of Focal adhesion kinase 1 (Homo sapiens) (Q05397 whole entry, looked up): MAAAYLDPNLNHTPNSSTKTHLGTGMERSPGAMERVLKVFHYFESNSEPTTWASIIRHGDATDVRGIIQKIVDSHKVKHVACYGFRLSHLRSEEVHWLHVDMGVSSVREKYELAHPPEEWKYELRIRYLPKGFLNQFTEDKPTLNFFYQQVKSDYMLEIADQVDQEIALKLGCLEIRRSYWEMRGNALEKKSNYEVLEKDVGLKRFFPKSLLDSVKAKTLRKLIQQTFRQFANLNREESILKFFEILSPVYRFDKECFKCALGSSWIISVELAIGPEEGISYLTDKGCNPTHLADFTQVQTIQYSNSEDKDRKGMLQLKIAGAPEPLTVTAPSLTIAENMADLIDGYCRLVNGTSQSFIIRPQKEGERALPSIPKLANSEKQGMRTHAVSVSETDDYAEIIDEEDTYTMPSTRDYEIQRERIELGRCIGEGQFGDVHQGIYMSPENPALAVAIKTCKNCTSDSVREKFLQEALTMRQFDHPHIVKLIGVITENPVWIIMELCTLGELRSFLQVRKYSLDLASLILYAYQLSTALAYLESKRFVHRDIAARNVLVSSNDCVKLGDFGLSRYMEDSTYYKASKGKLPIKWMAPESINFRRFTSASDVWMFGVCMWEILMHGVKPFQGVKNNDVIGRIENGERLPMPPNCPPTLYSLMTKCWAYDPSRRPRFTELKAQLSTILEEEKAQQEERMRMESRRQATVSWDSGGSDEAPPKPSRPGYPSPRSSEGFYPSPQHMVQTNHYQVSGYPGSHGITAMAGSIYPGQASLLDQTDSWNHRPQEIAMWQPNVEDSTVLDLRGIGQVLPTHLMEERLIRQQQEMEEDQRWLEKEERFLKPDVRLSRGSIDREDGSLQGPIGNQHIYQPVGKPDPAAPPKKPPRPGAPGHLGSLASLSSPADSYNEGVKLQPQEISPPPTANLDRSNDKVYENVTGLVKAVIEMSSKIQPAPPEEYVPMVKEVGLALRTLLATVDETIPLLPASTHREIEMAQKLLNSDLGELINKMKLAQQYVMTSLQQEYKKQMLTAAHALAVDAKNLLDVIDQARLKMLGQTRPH

[12] = tested on: Fibrinogen (Alexa647-labelled); assay: fibrinogen binders on compound microarrays, profiling panel, artefact control for SMM control-protein annotation, biochemical, small-molecule microarray, 635/667 nm fluorescence (AID 1131); details: fibrinogen-A647 binding fluorescence, higher = more signal;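 further: z-score merges 667 nm fluorescence with per-spot signal-to-noise over triplicate slides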
[13] = biological target: Follistatin (Homo sapiens) (UniProt P19883); assay: follistatin binders on small-molecule microarrays, primary screen, biochemical, small-molecule microarray, 635/667 nm fluorescence (AID 1132); details: FST binding, 635 nm fluorescence, higher = more signal
Chain of Follistatin (Homo sapiens) (P19883 whole entry, looked up): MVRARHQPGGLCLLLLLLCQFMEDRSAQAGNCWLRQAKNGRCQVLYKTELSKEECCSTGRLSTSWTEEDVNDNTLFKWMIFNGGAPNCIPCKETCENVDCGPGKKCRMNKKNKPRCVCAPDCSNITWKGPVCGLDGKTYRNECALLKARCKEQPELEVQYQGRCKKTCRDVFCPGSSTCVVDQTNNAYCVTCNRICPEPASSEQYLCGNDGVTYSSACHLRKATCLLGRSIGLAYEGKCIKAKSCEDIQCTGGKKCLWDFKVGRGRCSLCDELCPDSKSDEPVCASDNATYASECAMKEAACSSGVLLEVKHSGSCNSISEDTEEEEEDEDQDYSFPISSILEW

[14] = biological target: Fibroblast growth factor 2 (Homo sapiens) (UniProt P09038); assay: FGF2 binders on small-molecule microarrays, primary screen, biochemical, small-molecule microarray, 635/667 nm fluorescence (AID 1133); details: small-molecule microarray binding, FGF2, fluorescence 635/667; higher = more signal
Chain of Fibroblast growth factor 2 (Homo sapiens) (P09038 whole entry, looked up): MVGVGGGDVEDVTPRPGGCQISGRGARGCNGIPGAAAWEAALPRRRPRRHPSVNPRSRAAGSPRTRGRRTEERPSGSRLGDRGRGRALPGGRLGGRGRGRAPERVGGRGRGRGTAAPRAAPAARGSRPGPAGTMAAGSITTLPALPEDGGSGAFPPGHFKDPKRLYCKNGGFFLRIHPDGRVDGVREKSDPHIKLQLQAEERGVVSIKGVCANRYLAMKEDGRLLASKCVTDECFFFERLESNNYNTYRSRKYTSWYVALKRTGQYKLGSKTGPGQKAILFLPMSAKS

[15] = mitochondrial membrane potential change in A549 cells, profiling panel, cell-based, JC-1 fluorescence, basal, 24 h, 100 nL (AID 1138); details: higher = more signal;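 further: A549 lung adenocarcinoma cells under basal conditions with no added stimulus; test concentration not given here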
Lefty1 = Lefty1 binders on small-molecule microarrays, primary screen, biochemical, small-molecule microarray, 635/667 nm fluorescence (AID 1139); details: small-molecule microarray binding, fluorescence 635/667; higher = more signal
[16] = tested on: wheat germ agglutinin (Triticum aestivum), Alexa647-labelled; assay: wheat germ agglutinin binders on compound microarrays, profiling panel, artefact control for SMM control-protein annotation, biochemical, small-molecule microarray, 635/667 nm fluorescence (AID 1140); details: WGA-A647 binding, 635 nm fluorescence, higher = more signal;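 further: score merges 667 nm feature emission with signal to noise over triplicate slides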
[17] = biological target: Luciferin 4-monooxygenase (Photinus pyralis) (UniProt P08659); assay: firefly luciferase enzyme inhibitors, primary screen, biochemical, luminescence, purified enzyme, 2006 set (AID 1141); details: SteadyGlo luminescence, 30 min, higher = more signal, called active from +8 up or from −8 down;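 further: cell-free assay with purified firefly luciferase at 100 ng per well in PBS; test concentration not given here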
Chain of Luciferin 4-monooxygenase (Photinus pyralis) (P08659 whole entry, looked up): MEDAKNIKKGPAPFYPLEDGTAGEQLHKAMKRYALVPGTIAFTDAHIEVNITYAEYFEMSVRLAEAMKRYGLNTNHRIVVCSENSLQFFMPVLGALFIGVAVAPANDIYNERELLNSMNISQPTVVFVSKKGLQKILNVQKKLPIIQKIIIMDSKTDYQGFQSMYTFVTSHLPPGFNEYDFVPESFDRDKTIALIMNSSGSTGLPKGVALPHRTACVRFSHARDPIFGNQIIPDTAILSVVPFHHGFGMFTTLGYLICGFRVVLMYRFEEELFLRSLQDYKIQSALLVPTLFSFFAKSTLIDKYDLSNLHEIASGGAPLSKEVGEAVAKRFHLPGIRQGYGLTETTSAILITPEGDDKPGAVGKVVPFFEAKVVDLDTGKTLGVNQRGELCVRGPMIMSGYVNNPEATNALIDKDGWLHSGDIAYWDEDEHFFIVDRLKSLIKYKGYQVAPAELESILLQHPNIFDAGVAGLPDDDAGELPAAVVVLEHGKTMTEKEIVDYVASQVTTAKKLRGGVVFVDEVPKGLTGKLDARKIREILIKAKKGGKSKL

Structure (SMILES)	composite z-score (Albumin (Bos taurus))	composite Z-score [1]	composite z-score [2]	composite z-score [3]	composite z-score [4]	composite z-score [5]	composite z-score [6]	composite z-score (Sam68 (KHDRBS1))	composite z-score [7]	composite z-score [8]	composite z-score [9]	composite z-score [10]	composite z-score [11]	composite z-score [12]	composite z-score [13]	composite z-score [14]	z-score [15]	composite z-score (Lefty1)	composite z-score [16]	z-score [17]
C[C@]1(C(=O)NC2CC2)c2ccccc2C(=O)N(Cc2cc(F)cc(C(F)(F)F)c2)[C@H]1c1ccc(CO)cc1	-0.1	0.004 (inactive)	-0.368	-0.164	0.759	2.23	0.522	-0.0456	-1.61	-0.0372	1.26	-0.0534	-0.695	-0.331	0.719	-0.785	-0.057	0.0495	-0.692	0.851 (inactive)
COC(=O)C(CC#Cc1ccc2c(c1)[C@]1(C(=O)N2)[C@H](c2ccccc2OCCO)N2[C@H](c3ccccc3)[C@H](c3ccccc3)OC(=O)[C@H]2[C@@H]1C(=O)N1CCN(c2ncccn2)CC1)C(=O)OC	0.706	0.156 (inactive)	0.0052	-0.132	0.23	1.18	0.309	1.31	1.1	1.11	1.48	1.22	0.13	0.927	1.04	1	-1.46	0.668	0.481	-0.186 (inactive)
CC(=O)NCCCC[C@@H]1NC(=O)[C@H]2C[C@@H](C(=O)NCCCCCN)[C@@H](c3ccc(O)cc3)N2C1=O	0.675	0.0898 (inactive)	-0.0677	-0.0706	0.413	1.1	-0.15	1.21	0.851	0.966	2.49	1.21	0.948	0.653	1.12	1.13	-0.109	0.944	0.773	0.148 (inactive)
CO[C@H]1O[C@H](CO)[C@@H](OC(=O)Nc2cccc(F)c2)[C@H](OC(=O)Nc2ccc3c(c2)OCO3)[C@@H]1OC(=O)Nc1ccc2c(c1)OCO2	0.364	0.942 (inactive)	0.15	-0.0247	0.753	1.64	0.678	1.32	0.149	0.708	2.61	1.29	0.243	0.973	1.25	0.217	-0.307	0.278	0.654	-4.46 (inactive)
CCCCN1CC=CC23O[C@@H]4C=CCCOC(=O)C4[C@H]2C(=O)N(CCO)[C@@H]3C1=O (stereo not given in full)	0.0656	-0.535 (inactive)	-0.246	-0.109	0.79	-1.36	1.94	-0.33	-0.418	-0.0932	-1.17	-0.513	-0.634	0.213	0.407	1.79	-0.9	-0.614	-0.0481	0.421 (inactive)
COCCOC(=O)N1C(=O)[C@@]2(c3cc(C#CCNC(N)=O)ccc31)[C@H](c1ccccc1OCCO)N1[C@H](c3ccccc3)[C@H](c3ccccc3)OC(=O)[C@H]1[C@@H]2C(=O)N1CCCCCCC1	0.0576	0.627 (inactive)	0.0556	-0.121	0.447	0.75	1.41	1.32	0.354	1.12	0.364	1.17	0.183	0.858	1.28	0.937	-1.51	0.76	1.13	-0.193 (inactive)
COC(=O)C1=CC(c2ccc(CO)cc2)=CC(C2CC2)N(Cc2cc3c(cc2Br)OCO3)C=C1C(=O)OC (stereo not given)	0.861	2.69 (inactive)	0.448	0.165	0.814	2.82	1.24	1.31	0.0562	1.19	2.85	1.19	0.833	0.879	0.62	0.907	0.835	0.413	1.06	-0.817 (inactive)
CCOC(=O)C[C@H]1[C@H](OC(=O)c2cc3ccccc3oc2=O)[C@@H](NC(=O)Cc2ccc(OC)cc2)c2cc(OCCCO)ccc2N1C(=O)Cc1ccc(OC)cc1	0.112	0.594 (inactive)	0.0522	-0.162	0.709	0.638	-0.0915	0.23	0.441	0.817	-0.279	-0.624	0.122	1.03	0.705	0.453	-0.202	0.983	0.348	0.827 (inactive)
C=CCNC(=O)[C@@H]1[C@H]2C(=O)O[C@H](c3ccccc3)[C@H](c3ccccc3)N2[C@H](c2ccc(OCCO)cc2)[C@@]12C(=O)Nc1ccc(C#CCNC(N)=O)cc12	0.567	0.0324 (inactive)	-0.076	-0.13	0.336	0.813	0.268	1.33	-0.822	0.6	0.156	-0.0352	0.0378	0.75	0.593	-0.187	-0.844	-0.0354	0.671	-0.851 (inactive)
O=C1NC(=O)C2C1C=CC(C(O)C(c1ccccc1)c1ccccc1)N2Nc1ccccn1 (stereo not given)	0.26	-0.212 (inactive)	0.15	0.256	0.809	0.899	0.754	-0.0644	0.691	-0.516	2.42	1.15	0.595	0.987	0.709	1.06	0.669	-0.0403	0.843	-2.04 (inactive)
CC(C)c1ccc(NN2C(C(O)c3ccccc3)C=CC3C(=O)N(c4ccccc4)C(=O)C32)cc1 (stereo not given)	0.834	-0.175 (inactive)	0.216	-0.0194	0.574	1.79	-0.191	1.32	-0.747	1.12	0.593	1.19	0.684	1.02	0.075	-0.522	0.266	-0.56	1.13	-2.04 (inactive)
NCCCCCCNC(=O)[C@@H]1C[C@@H]2C(=O)NCC(=O)N2[C@@H]1c1cccc(OCCO)c1	0.432	0.671 (inactive)	0.155	0.0001	0.695	1.47	0.758	1.2	1.18	0.828	-0.207	1.23	1.36	0.416	1.46	1.6	1.21	1.52	0.917	-1.66 (inactive)
